{"source": "patent US20210230599", "about": "“STEM-LOOP COMPOSITIONS AND METHODS FOR INHIBITING INTERLEUKIN-8” (VITRISA THERAPEUTICS, INC., published 2021)"}
{"target": "Interleukin-8 (IL8, CXCL8), C-terminal His-tagged (Homo sapiens, UniProt P10145 SEQ:1-72)", "assay": "competition; competition TR-FRET; deletion at position 16", "details": "tags: C-terminal 6xHis (Sino Biological); ssRNA; 2'-F G, 2'-OMe A/C/U, 5' C6NH2, 3' idT", "experimental": "Activity of each of these variants were tested using a time resolved competition TR-FRET assay in which the labeled parent Aptamer 3 was competed with increasing concentrations of unlabeled variants for binding to IL8 (FIG. 14). Briefly, 2-fold dilutions of thermally equilibrated aptamers were made in TR-FRET Buffer (50 mM MOPS, pH 7.4, 125 mM NaCl, 5 mM KCl, 50 μM CHAPS, 0.1 mg/mL BSA, 1 mM CaCl₂, and 1 mM MgCl₂). 5 μL of aptamer or control solution was added to 5 μl mix of 10 nM C-terminal His-tagged-IL8, 60 nM ALEXA FLUOR® 647-labeled Aptamer, and 5 nM anti-His-Eu (Perkin Elmer) in a black wall low volume 384 well plate (Greiner). For control, 5 μl of 1000-fold excess of unlabeled parent aptamer or 5 μl TR-FRET buffer alone was added to the mix of ALEXA FLUOR® 647-labeled aptamer, His-IL8, and anti-His-Eu. The plate was covered with a plate seal and subsequently incubated in the dark for 1 hour at room temperature. The plate was read on a Biotek CYTATION™ 5 plate reader. Samples were excited at 330 nm and fluorescent values were collected at 665 nm. Data analysis was performed by subtracting the background value and plotting as percent inhibition, normalized to baseline in the absence of competitor. […]", "units": {"binding signal": "fold worse than Aptamer 3"}}
{"sequence": "UGAUGACGGUAGAUUUGGGUAGAGUGACCGCAUCU", "binding signal": "~5"}
